Shown are actives, neighbours in structure and some others; about 9.2% of the full set was active somewhere.
HttQ103 aggreg: mutant huntingtin aggregation inhibition; 220,000 tested, 1.1% active; Potency, µM (top dose mostly 46.1 µM), inactives show at the highest dose activity change, negative = inhibition, hits mostly inhibitors; AID 1688; PC12 HttQ103-GFP aggregates, Acumen cytometry, 40 h; active = well fitted curve in the direction sought with a large enough effect; inconclusive = small, poorly fitted or top-dose-only effect, or another doubt; inactive = no such curve, though single readings can be large; an effect the other way counts as inactive or inconclusive; note: % is set by controls: 0 for no effect and ±100 for the full control effect; nearly all actives have a fitted effect of over 60% in size
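Aggregates are detected as GFP objects 1–25 µm with signal 6 STDEV over background in lysates of induced PC12 cells. These carry Huntingtin exon 1 with 103 glutamines fused to GFP under an ecdysone promoter; compounds titrated.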
HTT cytoprotect: cytoprotection in Huntington HTT-Q103 PC12 cell model. PC12 HTT-Q103 induced, cytoprotection, ATP luminescence, 40 h. 230,000 tested, 0.14% active. Potency, µM (top dose mostly 56.4 µM), inactives show cytoprotection (ATP increase), hits mostly activators; active = well fitted curve in the direction sought with a large enough effect; inconclusive = small, poorly fitted or top-dose-only effect, or another doubt; inactive = no such curve, though single readings can be large; an effect the other way counts as inactive or inconclusive; note: % of control where 0% means no effect; nearly all actives have a fitted effect of over 45% in size
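ATP quantification (ATPlite) reports survival of PC12 cells in which tebufenozide, 100 nM final, switches on Htt exon 1 with 103 glutamines linked to GFP; compounds are titrated.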
HPGD block: inhibitors of human 15-hydroxyprostaglandin dehydrogenase (HPGD). 150,000 tested, 4.3% active. P15428. purified HPGD, NADH fluorescence kinetic, PGE2 substrate. AID 894. Potency, µM, for inactives: at the highest dose activity change, negative = inhibition, actives largely listed as inhibitors; note: % is set by controls: 0 for no effect and ±100 for the full control effect
Target sequence (P15428 whole entry, looked up): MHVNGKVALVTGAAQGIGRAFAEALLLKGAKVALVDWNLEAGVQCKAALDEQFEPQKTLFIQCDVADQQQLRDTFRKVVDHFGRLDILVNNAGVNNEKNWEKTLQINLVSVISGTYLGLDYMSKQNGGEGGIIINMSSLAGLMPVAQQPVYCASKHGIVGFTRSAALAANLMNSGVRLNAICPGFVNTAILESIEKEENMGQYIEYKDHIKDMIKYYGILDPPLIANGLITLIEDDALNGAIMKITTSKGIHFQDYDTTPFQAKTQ
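20 nM HPGD preincubated 15 min at room temperature with compound in 50 mM Tris-HCl pH 8, 0.01% Tween 20. Started with 1 mM NAD+ and 30 uM prostaglandin E2; NADH fluorescence (360/450 nm) read 5 times over 30-s intervals, last minus first.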
ALDH1A1 inh: blocks purified human ALDH1A1 activity; P00352; Purified ALDH1A1, NADH fluorescence, propionaldehyde substrate; Potency, µM (highest dose often 75.3 µM), for the others: top-dose activity, negative = inhibition, most hits filed as inhibitors; 220,000 tested, 7.3% active; AID 1030;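 note: plate controls were no enzyme wells and a reference inhibitor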
LMNA splice mod: changes lamin A minigene splicing in HeLa cells | Potency, µM (highest dose often 46.1 µM), for inactives: top-dose ratio change, negative = inhibition, most hits filed as inhibitors | HeLa LMNA splicing GFP/RFP minigene ratio, 48 h | AID 1487 | 200,000 tested, 0.01% active; active = well fitted inhibition curve with a large enough effect in the signal ratio, with a control signal flat, not every such curve was filed as active; inconclusive = small, poorly fitted or top-dose-only effect, or effect the other way, or a change in a side signal; the % refers to the signal ratio; note: % is set by controls: 0 for no effect and ±100 for the full control effect
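S3 HeLa cells stably expressing lamin A-EGFP splicing minigene plus DsRed2, 600 cells/well, 48 h compound exposure at 37C. Laser-scanning cytometry; analysed as GFP (500-530 nm)/RFP (575-640 nm) total intensity ratio; 0.5% DMSO vehicle.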
JMJD2E inh: JMJD2E (human) inhibition. Potency, µM (doses to about 57.1 µM), for inactives: top-dose activity change, negative = inhibition, hits mostly inhibitors. 230,000 tested, 1.6% active. JMJD2E catalytic domain, FDH-coupled NADH fluorescence (FDH is formaldehyde dehydrogenase). AID 2147;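 note: 0% = wells with enzyme and -100% = buffer wells without enzyme; nearly all actives have a fitted effect of over 50% in size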
Numbers without * were called inactive; ? = inconclusive; . = no result given; ! = a repeat was not active; [ ] = remark or other dose. Unless noted, calls come from the whole dose curve; as a rule, active = well fitted inhibition curve with a large enough effect (not every such curve was filed as active); inconclusive = small, poorly fitted or top-dose-only effect, or another doubt; inactive = no such curve, though single readings can be large or run the other way. Potency is the fitted concentration of half-maximal effect.

SMILES	HttQ103 aggreg	HTT cytoprotect	HPGD block	ALDH1A1 inh	LMNA splice mod	JMJD2E inh
O=C1NC(=O)C(=Cc2coc3ccccc3c2=O)C(=O)N1	-14%	11%	.	3.5µM*	.	20µM*
COc1ccc(-n2c(C)cc(C(=O)C[N+]34CCN(CC3)CC4)c2C)cc1	7%	-4%	.	0%	.	22µM*
COc1ccc(C(=O)O[C@H]2CC[C@@]3(C)[C@H]4CC[C@H]5[C@]3(C[C@]3(O)[C@H]6CN7C[C@H](C)CC[C@H]7[C@](C)(O)[C@]6(O)[C@H](O)C[C@]53O)O[C@]24O)cc1OC	.	7%[10 µM]	-3%	9%[13.5 µM]	.	.
Nc1ccccc1C(=O)O	-4%	-41%	-20%	?	20%	.
c1cncc(CNC2CCCC2)c1	-4%[9.22 µM]	6%[10 µM]	.	?	.	22µM*
O=C(N/N=C/C1C(=O)NC(=S)N(c2ccccc2)C1=O)c1cc(Br)c(O)c(Br)c1 (stereo unspecified)	19%	-37%	.	13µM*	.	22µM*
Cc1ccc(-n2c(O)c(/C=C3/C(c4ccccc4)=Nc4ccccc43)c(=O)[nH]c2=O)cc1	11µM*	-53%[10 µM]	.	25µM*	?	4%
CN(C)C(=S)SC(=S)N(C)C	3.2µM*	-97%	-20%	3.5µM*	?	.
CCCCCc1nc2c(c(=O)c3ccccc3n2C)c(=O)n1C1CCCCCC1	-26%	13%[10 µM]	-1%	3.5µM*	-19%	-3%
CC[C@@H](CO)NC(=O)[C@H]1C=C2c3cccc4c3c(cn4C)C[C@H]2N(C)C1	.	?	?	?	-13%	?
O=Cc1c(C(=O)O)n(Cc2ccc(Cl)cc2)c2ccccc12	18%	-3%[10 µM]	-17%	13µM*	?	?
Cc1cc(OCc2nn[nH]n2)c2c3c(c(=O)oc2c1)CCCC3	-7%	-14%[0.074 µM]	.	?	1%	?
O=S(=O)(Nc1nccs1)c1ccc([As](=O)(O)O)cc1	.	17%[10 µM]	-9%	-2%[13.5 µM]	.	.
Cn1cccc1/C=C1\C(=O)NC(=O)N(Cc2ccccc2)C1=O	-25%[9.22 µM]	-2%[10 µM]	.	.	.	-10%
O=S(=O)(NCCO)c1cc[c]([Sb](=[O])([OH])[OH])cc1	.	-4%[10 µM]	.	.	.	.
CN(C)c1ccc(N=Nc2ccccc2)cc1	.	-107%	-11%	?	.	.
NCCSC(c1ccccc1)c1ccccc1	.	15%[10 µM]	-8%	-12%[13.5 µM]	.	.
CN(C)CCCc1cccnc1	.	11%[10 µM]	-7%	2%[13.5 µM]	.	.
COc1cc(C2C(C#N)=C(N)OC3=C2C(=O)CC(C)(C)C3)ccc1OC(=O)N1CCOCC1 (stereo unspecified)	15%	-5%[10 µM]	-11%	?	-12%	-3%
NC(=NCCC[C@@H](N)C(=O)O)N[N+](=O)[O-]	.	15%[1.9 µM]	.	.	.	.
Cc1csc(NC(=O)C2CCCN(S(=O)(=O)c3ccc4c(c3)oc(=O)n4C)C2)n1 (stereo unspecified)	6%	-1%	8.9µM*	-15%	?	-1%
O=C1NC(=O)C(=Cc2cc3c(cc2[N+](=O)[O-])OCO3)C(=O)N1	-3%	-41%	.	16µM*	-8%[46 µM]	?
NC(=S)N/N=C/c1coc2ccccc2c1=O	?	?	-19%	14µM*	-5%	0%
Cc1cc(OCc2ccc([N+](=O)[O-])cc2)c2c3c(c(=O)oc2c1)CCCC3	2%	1%	?	28µM*	1%	4%
O=C(c1ccc2c(c1)ncn2-c1ccc(F)cc1F)N1CCC2(CC1)OCCO2	-8%	-74%	.	?	.	-5%
CN1C(=O)NC(=O)/C(=C/c2ccc([N+](=O)[O-])s2)C1=O	12%[9.22 µM]	-16%[10 µM]	.	.	.	22µM*
Cc1ccc([N+](=O)[O-])cc1C	.	-27%	-8%	?	.	.
Nc1ncc([N+](=O)[O-])s1	.	7%	?	25µM*	.	.
N/C(=N\N=C/c1ccc(-c2ccc(O)c(C(=O)O)c2)o1)N[N+](=O)[O-]	-1%	-36%	7.1µM*	?	11%	?

Bioassay records: PubChem, National Center for Advancing Translational Sciences (NCATS)
